{"source": "PubChem BioAssay AID2314", "about": "(National Center for Advancing Translational Sciences (NCATS), 2010)", "note": "Screen size: about 300,000 compounds; about 37,000 (12%) were called active. The entries come from a sample that favours actives as a whole. Unmarked numbers belong to inactive results. Rule as the data show it: active = max response mostly above about 13% (no sharp cut-off); inactive = mostly below about 14%.", "data": [{"assay": "Cycloheximide Counterscreen for Small Molecule Inhibitors of Shiga Toxin; also: read at 38.3 µM for the half of the compounds with a filed dose; 0% is about no effect", "conditions": "cell reporter, cycloheximide protein synthesis inhibition counterscreen; active compounds read high", "values": [{"compound": "COc1ccc(C)cc1N(C(=O)Cn1nnc(-c2ccc(C)o2)n1)C(C(=O)NC1CCCC1)c1ccncc1", "note": "(configuration not stated)", "max response": "-6.77%"}, {"compound": "COc1ccc(N2C(=O)C(CC(=O)Nc3ccc(F)cc3)N(CCc3cccs3)C2=O)cc1", "note": "(configuration not stated)", "max response": "8.62%"}, {"compound": "CC1=C(/C=C/C(C)=C/C=C/C(C)=C/C=C/C=C(C)/C=C/C=C(C)/C=C/C(=O)[C@]2(C)C[C@@H](O)CC2(C)C)C(C)(C)C[C@H](O)C1", "max response": "9.8%"}, {"compound": "COc1ccc(S(=O)(=O)N/N=C\\c2ccc(OC)c(COc3ccc(C)cc3[N+](=O)[O-])c2)cc1", "max response": "-1.1%"}, {"compound": "O=C(Nc1nnc(-c2ccccc2)o1)c1cc(-c2cccs2)nc2ccccc12", "max response": "-2.91%"}, {"compound": "Cc1ccc(C(CNC(=O)Nc2cccc(C)c2)N2CCN(C)CC2)cc1", "note": "(configuration not stated)", "max response": "-4.7%"}, {"compound": "CCCCNC(=S)NNC(=O)c1cc(C)on1", "max response": "-1.9%"}, {"compound": "CC(C)c1nc(CNC(=O)CC2C(=O)NCCN2Cc2cccc(F)c2F)cs1", "note": "(configuration not stated)", "max response": "-2.45%"}, {"compound": "CSc1ccccc1NC(=O)c1cc(Cl)sc1Cl", "max response": "2.39%"}, {"compound": "CC(c1ccco1)N(C(=O)Nc1ccccc1)C1CCCCC1", "note": "(configuration not stated)", "max response": "14.3% (active)"}, {"compound": "Cc1c(N=Nc2ccc(N(C)C)cc2)c(=O)n(-c2ccccc2)n1C", "max response": "24.4% (active)"}, {"compound": "Cc1cccc(CN2CCC(n3nccc3NC(=O)c3ccccc3C)CC2)n1", "max response": "2.27%"}, {"compound": "NC(=O)c1ccc(Nc2ccc3c(c2)CCC3)c([N+](=O)[O-])c1", "max response": "-2.88%"}, {"compound": "O=C(CNc1cccc(S(=O)(=O)N2CCCCC2)c1)Nc1ccccc1F", "max response": "-2.83%"}, {"compound": "CCCOC(=O)Nc1ccccc1C(N)=O", "max response": "-2.21%"}, {"compound": "COc1cccc(CC2(CO)CCCN(CC3=Cc4cc(OC)ccc4OC3)C2)c1", "note": "(configuration not stated)", "max response": "-0.657%"}, {"compound": "COc1ccc(C(=O)/C=C/c2cccnc2)c(OC)c1", "max response": "8.73%"}, {"compound": "O=C(NC1=NCCS1)[C@H](Cc1ccccc1)N1C(=O)c2ccccc2C1=O", "max response": "-2.74%"}, {"compound": "Cc1ccc2oc(C(=O)N3CCN(C)C[C@@H]3C(C)C)c(C)c2c1", "max response": "22.3% (active)"}, {"compound": "CCN(C(=O)COc1ccc(C(=O)c2ccccc2)cc1)c1ccccc1", "max response": "8.19%"}, {"compound": "Cc1cc(C)cc(NC(=O)CSc2ccccc2)c1", "max response": "18.6% (active)"}, {"compound": "O=C1CCc2cc(S(=O)(=O)N3CCC(C(=O)NCc4ccccc4Cl)CC3)ccc2N1", "max response": "5.54%"}, {"compound": "COc1ccc(/C=N/N(C)C2=NS(=O)(=O)c3ccccc32)cc1OC", "max response": "-4.65%"}, {"compound": "CC(C)(C)c1cc2cccnc2n1Cc1cccc(F)c1", "max response": "-4.56%"}, {"compound": "Nc1nonc1-n1nnc(C(=O)N/N=C\\c2ccncc2)c1CN1CCCCC1", "max response": "-1.14%"}, {"compound": "CCCNC(=O)CSc1nc(Cc2ccccc2)nc2ccccc12", "max response": "-5%"}, {"compound": "COCCn1c(N)c(NCc2ccccc2)c(=O)[nH]c1=O", "max response": "-1.16%"}, {"compound": "CC(NS(=O)(=O)c1ccc(Cl)cc1)C(=O)Nc1ccc2c(c1)OCCO2", "note": "(configuration not stated)", "max response": "-1.8%"}, {"compound": "Cc1ccc2nc(N3C(=O)C(O)=C(C(=O)c4ccco4)C3c3cccc(O)c3)sc2c1", "note": "(configuration not stated)", "max response": "23.5% (active)"}, {"compound": "O=C(COC(=O)Cn1cnc2ccccc2c1=O)NCC12CC3CC(CC(C3)C1)C2", "max response": "-1.91%"}, {"compound": "O=C(NCCc1ccco1)c1nn(Cc2ccccc2)c(=O)c2ccccc12", "max response": "11.7% (active)"}, {"compound": "COC(=O)CNC(=O)c1ccccc1F", "max response": "-2.02%"}, {"compound": "COC(=O)C(C)C1Sc2ccccc2NC1=O", "note": "(configuration not stated)", "max response": "-1.04%"}, {"compound": "C=C(C)CNC(=S)/N=c1\\scc(C)n1CC", "max response": "10.1%"}, {"compound": "COc1ccc(Nc2nc(N)nc(CSC(=S)N3CCC(C)CC3)n2)cc1", "max response": "47.2% (active)"}, {"compound": "Cn1cc(S(=O)(=O)Nc2ccc(Cl)cc2Cl)c(=O)n(C)c1=O", "max response": "-2.38%"}, {"compound": "COc1ccccc1CCNS(=O)(=O)c1cn(C)nc1C", "max response": "1.23%"}, {"compound": "Cc1ccc(S(=O)(=O)NCC2CCC(C(=O)N3CCOCC3)CC2)cc1", "note": "(configuration not stated)", "max response": "3.28%"}, {"compound": "CCOc1ccc2nc(NCCNS(=O)(=O)c3ccccc3)c(C#N)cc2c1", "max response": "25.7% (active)"}, {"compound": "C=C1CCN(Cc2ccc(OC)cc2)S(=O)(=O)c2ccccc21", "max response": "12.8%"}, {"compound": "O=S1(=O)CCN(Cc2ccccc2Cl)CC1", "max response": "-2.05%"}, {"compound": "CC[C@H](C)[C@H](NC(=O)[C@H](CCCNC(=N)N)NC(=O)[C@H](CCCNC(=N)N)NC(=O)[C@H](CC(C)C)NC(=O)[C@H](Cc1ccccc1)NC(=O)CNC(=O)CNC(=O)[C@@H](N)Cc1ccc(O)cc1)C(=O)N[C@@H](CCCNC(=N)N)C(=O)N1CCC[C@H]1C(=O)N[C@@H](CCCCN)C(=O)N[C@@H](CC(C)C)C(=O)N[C@@H](CCCCN)C(=O)N[C@@H](Cc1c[nH]c2ccccc12)C(=O)N[C@@H](CC(=O)O)C(=O)N[C@@H](CC(N)=O)C(=O)N[C@@H](CCC(N)=O)C(=O)O", "max response": "-3.93%"}, {"compound": "Cc1nnc(SCc2nc3ccccc3nc2C)s1", "max response": "-3.4%"}, {"compound": "CC(C)N1CCC(N2CCN(Cc3cccnc3)CC2CCO)CC1", "note": "(configuration not stated)", "max response": "-0.86%"}, {"compound": "O=C(Cc1ccccc1)NCc1ccc(F)cc1", "max response": "42.5% (active)"}, {"compound": "O=C(c1ccc(N2CCOCC2)c([N+](=O)[O-])c1)N1CCN(S(=O)(=O)c2cccs2)CC1", "max response": "-2%"}, {"compound": "O.O.O.O=S(=O)([O-])OC[C@H]1O[C@@H](O[C@]2(COS(=O)(=O)[O-])O[C@H](OS(=O)(=O)[O-])[C@@H](OS(=O)(=O)[O-])[C@@H]2OS(=O)(=O)[O-])[C@H](OS(=O)(=O)[O-])[C@@H](OS(=O)(=O)[O-])[C@@H]1OS(=O)(=O)[O-].[Al]", "max response": "-3.55%"}]}]}
